Many of the other results were omitted from the sample, so hits are more common in it than they were.
LASV entry inh – qHTS for Inhibitors of binding or entry into cells for Lassa Virus. 300,000 compounds, 1.2% hits. Potency, µM (top dose mostly 37.9 µM), for the others: top-dose activity change, negative = inhibition, most hits filed as inhibitors. Lassa virus pseudotype entry inhibition, cell reporter. AID 540256, 2011; calls by dose curve; tested in HEK293 cells; also: potency is read from the fitted curve at half-maximal effect; % is scaled to controls: 0 for no effect and ±100 for the full control effect; nearly all actives have a fitted effect of over 50% in size
Vaccinia mCherry – qHTS for Stage-Specific Inhibitors of Vaccinia Orthopoxvirus: mCherry Reporter Primary qHTS. 310,000 compounds, 0.63% hits. Potency, µM (titrated, usually from 36.5 µM), for the others: top-dose activity change, negative = inhibition, most hits filed as inhibitors. Vaccinia virus mCherry reporter infection, fluorescence; calls by dose curve; tested in A549 cells; also: potency is read from the fitted curve at half-maximal effect; % is scaled to controls: 0 for no effect and ±100 for the full control effect; nearly all actives have a fitted effect of over 35% in size
VACV Venus inh – qHTS for Stage-Specific Inhibitors of Vaccinia Orthopoxvirus: Venus Reporter Primary qHTS; Potency, µM (top dose mostly 36.5 µM), without a hit: at the highest dose activity change, negative = inhibition, usual class: inhibitors; Vaccinia virus Venus reporter expression, fluorescence; 330,000 compounds, 0.46% hits; calls by dose curve; tested in A549 cells; also: potency is read from the fitted curve at half-maximal effect; % is scaled to controls: 0 for no effect and ±100 for the full control effect; nearly all actives have a fitted effect of over 30% in size
Shiga toxin inh – A qHTS for Small Molecule Inhibitors of Shiga Toxin; Vero cells, Shiga toxin protein synthesis inhibition reporter; inhibition, % at 38.7 µM; 290,000 compounds, 9.2% hits; AID 2315, 2010; in the data active = inhibition mostly above about 28%, no sharp cut-off; inactive = mostly below about 43%; also: 0% is about no effect
Marburg entry inh – qHTS for inhibitors of binding or entry into cells for Marburg Virus; AID 540276, 2011; Potency, µM (highest dose often 37.8 µM), without a hit: at the highest dose activity change, negative = inhibition, hits mostly inhibitors; 300,000 compounds, 1.8% hits; Marburg virus pseudotyped entry inhibition, cell reporter; calls by dose curve; tested in HEK293 cells; also: potency is read from the fitted curve at half-maximal effect; % is scaled to controls: 0 for no effect and ±100 for the full control effect
Cycloheximide cs – Cycloheximide Counterscreen for Small Molecule Inhibitors of Shiga Toxin; max response, %; 300,000 compounds, 12% hits; AID 2314, 2010; cell reporter, cycloheximide protein synthesis inhibition counterscreen; in the data active = max response mostly above about 13%, no sharp cut-off; inactive = mostly below about 14%; also: read at 38.3 µM for the half of the compounds with a filed dose; 0% is about no effect
Numbers without * were called inactive; i = inactive; ? = inconclusive; / = no result given; [ ] = another dose, or the depositor's remark.

SMILES	LASV entry inh	Vaccinia mCherry	VACV Venus inh	Shiga toxin inh	Marburg entry inh	Cycloheximide cs
CC(C)n1c(NCc2ccccc2O)nc2ccccc21	-8%[46.1 µM]	-18%	-13%	-9	12%[46.1 µM]	2
CC(C)CC(NC(N)=O)C(=O)OCC(=O)Nc1ccc(OC(F)F)cc1 (configuration not stated)	/	-10%	-11%	-3	7%[46.1 µM]	0
O=C(CSc1nc2ccccc2s1)N1CCCCC1	20%	-19%	-13%	124*	5%	43*
O/N=C/c1cn(-c2ccccc2)nc1-c1ccc2c(c1)OCCO2	-1%	?	?	30	-24%	19
Cc1cc(/C=C2/C(=O)N(C)C(=S)N2C)ccc1N1CCCC1	-11%	i	225%	93*	?	32*
CCc1ccc(C(=O)c2cn(CC(=O)Nc3ccc(F)cc3)c3ccc(OC)cc3c2=O)cc1	6%[46.1 µM]	-14%	-8%	/	0%[46.1 µM]	/
CCOC(=O)C1CCN(Cc2cnc(NC(=O)OC)s2)CC1	20%	/	/	-9	14%	1
O=C(Nc1ccn(Cc2ccc(Cl)cc2)n1)c1ccc2c(c1)OCO2	4%	/	/	50*	16%	22
O=C1c2ccccc2CN1CCSC(=S)N1CCOCC1	?	-9%	-7%	81*	-30%	74*
CCc1ccc(-n2c(=O)c3c4c(sc3n(Cc3ccc(F)cc3)c2=O)CCCC4)cc1	17%[46.1 µM]	-3%	-7%	/	18%[46.1 µM]	/
CN(C)c1ccc(-c2c(C3C4C=CCCC4(C)C(=O)N3Cc3ccccc3)ccc3ccccc23)cc1 (configuration not stated)	/	/	/	13	/	14
Cc1ccc(N/C=C/C(=O)C(C)(C)C)c(O)c1	0%	-25%	?	68*	-17%	62*
COc1ccc(/C=N\NC(=S)SCN2C(=O)C3CCC(C)(C2=O)C3(C)C)cc1 (configuration not stated)	-20%	-20%	-13%	/	1%	/
C/C(=N\NC(=O)c1cccc(N/N=C(\C)c2cc(O)ccc2O)c1)c1cc(O)ccc1O	?	?	-30%	88*	?	32*
Cc1ccccc1NC(=O)Nc1cc(-c2ccccc2)nn1C	?	-26%	-13%	82*	?	36*
Cc1ccc(S(=O)(=O)CCSc2nc(C)cc(C(F)(F)F)c2C#N)cc1	?	/	2.2µM*	23	-47%	-1
COCC(=O)Nc1cc(C(=O)N2CCc3ccccc3C2)c2c(c1)nc(-c1ccncc1)n2C	/	-10%	-8%	/	/	/
CCc1nnc(SCC(=O)N(C)c2ccccc2)c2cc3sccc3n12	-6%[46.1 µM]	-17%	-13%	/	/	/
COc1ccc(CCNC(=O)c2cccs2)cc1	?	-7%	-15%	48*	?	32*
c1ccc2c(Cn3nnc4ccccc43)cccc2c1	9%	i	-10%	-12	-8%	6
O=C(NCCC1=CCCCC1)c1cnc2n(c1=O)CCS2	-9%	/	/	41*	2%	41*
Nc1c(C(=O)Nc2ccc3c(c2)OCCO3)nnn1CCc1ccccc1	/	/	/	56*	-2%	20*
COc1ccc(C)cc1N(C(=O)c1snc(C(N)=O)c1N)C(C(=O)NC1CCCCC1)c1ccc(C)o1 (configuration not stated)	?	-22%	-24%	-8	11µM*	-8
Cc1ccc(NC(=S)c2ccccc2)cc1	6%	i	-14%	14*	?	35*
O=C(Nc1ccccc1)C1=C(c2ccccc2)S(=O)(=O)CCS1(=O)=O	?	?	?	45*	2.8µM*	23*
SMILES	LASV entry inh	Vaccinia mCherry	VACV Venus inh	Shiga toxin inh	Marburg entry inh	Cycloheximide cs
Cc1ccccc1-c1noc(CCC(=O)Nc2cccc(C)c2C)n1	11%[46.1 µM]	-11%	-1%	/	-5%[46.1 µM]	/
COc1ccc(-c2nnc(-c3ccc(N)cc3)o2)cc1	8%	/	/	62*	9%	44*
Cc1cccc(C)c1NC(=O)c1sc(Cl)nc1C	-3%	-23%	-19%	14	-23%	1
Cc1onc(-c2ccccc2)c1CNC(=O)C1COc2ccccc2O1 (configuration not stated)	-5%	i	1%	-14	28%[14.2 µM]	0
CCOc1ccc2nc(SCC3CC3(Cl)Cl)[nH]c2c1 (configuration not stated)	?	?	?	114*	?	55*
COc1cc(C=O)ccc1OCc1ccc(Cl)nc1	?	i	-14%	66*	?	41*
Clc1cccc(N2CCN(c3nc4ccccc4n4cnnc34)CC2)c1	/	i	-3%	/	-16%[46.1 µM]	/
Cc1nc(Nc2ccccc2O)c2oc3ccccc3c2n1	/	/	/	-6	/	-4
Cc1ccc(CSc2nnc(-c3ccccn3)n2N)cc1	/	/	/	107*	/	23*
COC(=O)CC=C[C@@H](C)[C@H](NC(=O)OCC(Cl)(Cl)Cl)c1cccc(OC)c1	/	/	/	/	-8%[14.2 µM]	/
N[C@@H](CO)c1nnc([C@H](CC(=O)O)NC(=O)C2CCNCC2)o1	/	i	-5%	18	/	-1
O=C(CCc1ccccc1)NC1CC(=O)N(c2cccc(F)c2)C1 (configuration not stated)	15%[46.1 µM]	-9%	-10%	/	/	/
Cc1ccsc1/C=C(/C#N)C(=O)NCc1ccccc1	1%	-15%	-3%	27	-2%	12*
CC1=C(C(=O)Nc2cccnc2)C(c2ccccc2)n2nc(SCc3ccccc3F)nc2N1 (configuration not stated)	-2%[46.1 µM]	i	-7%	/	?	/
CC1(C)Cc2nc3sc4c(NCCO)ncnc4c3cc2CS1	/	/	/	26	/	20*
COc1ccc(CNC(=O)c2ccc(C(C)(C)C)cc2)cc1	-14%	6%	2%	91*	?	64*
c1cncc(-c2nc3c(ccc4ccccc43)[nH]2)c1	19%	-12%	-9%	77*	-26%	12*
Cc1cc(C)c2c(CC(=O)N(Cc3ccccc3)C3CCS(=O)(=O)C3)coc2c1 (configuration not stated)	-13%[46.1 µM]	-12%	5%	/	13%[46.1 µM]	/
Cc1cccc(-c2cccc(NC(=O)C3CCCN(C(=O)c4ocnc4C)C3)c2)c1 (configuration not stated)	3.5µM*	-21%	?	40*	?	29*
Cc1ccc(-n2c(C)cc(/C=N/NC(=O)c3ccncc3)c2C)cc1	4%	/	/	18	-2%	25*
CN(C)C(CNC(=O)CCc1nc2sc3c(c2c(=O)[nH]1)CCCC3)c1ccccc1 (configuration not stated)	0%	-17%	-17%	/	10µM*	/
COC(=O)c1cc(-c2ccc(Cl)cc2Cl)n[nH]1	/	i	-10%	63*	/	29*
CC1=C(N2CC2)C(=O)C(CO)=C(N2CC2)C1=O	0.11µM*	0.35µM*	0.35µM*	/	?	/
O=C(NC(=S)Nc1cccnc1)c1cccc(Br)c1	1%[46.1 µM]	-11%	11%	63*	?	17*
CCOc1cccc(CNCCc2c(C)[nH]c3ccc(OC(F)(F)F)cc23)c1O	/	?	10µM*	-14	/	-7
COC(=O)Cc1ccc2oc(-c3cccnc3)nc2c1	6%	-14%	3%	88*	-13%[46.1 µM]	49*
COCc1cc(C)nc(SCc2nc3ccccc3c(=O)[nH]2)c1C#N	-1%[46.1 µM]	-7%	-30%	-11	?	7

Bioassay records deposited in PubChem BioAssay by National Center for Advancing Translational Sciences (NCATS).
